# Laboratory results reported in ChEMBL document CHEMBL3988442, “University of Dundee, Small-Polar-MMV Screening Library” (2021).
# Among all 48,000 compounds or so, about 13,000 (27%) showed an effect of 50% or more. The list shows a part of the results.
# Test system: Wolbachia pipientis
# Assay: Anti-Wolbachia Cell-Based Screen
# Assay type: functional
# Parameters: scale not given: in the data most compounds retested in dose-response had high values
# Conditions: 5 µM
row,SMILES,Percent Effect
1,O=C(Nc1ccc(I)cc1C(=O)NCCN1CCOCC1)c1ccco1,13.86%
2,CCc1cc(C(=O)N2CCCC(c3[nH]ncc3S(C)(=O)=O)C2)no1 (configuration not stated),122.4%
3,CCc1nc(CN2CCCN(c3cnc4ccccc4n3)CC2)no1,-8.028%
4,c1ccc(CN2CCN(C3CCOC4(CCOCC4)C3)CC2)nc1 (configuration not stated),115.7%
5,Cc1nn(C)c(C)c1C(=O)NC(C)CC(=O)c1cccs1 (configuration not stated),89.66%
6,CCO[C@H]1COC[C@@H]1NC(=O)c1c[nH]nc1C1CCCCC1,-0.7852%
7,CCCc1n[nH]c(C2CN(CCc3cccs3)CCO2)n1 (configuration not stated),119.2%
8,Cc1cc2cccc(C(=O)N3CC[C@@H](N)[C@H](O)C3)c2o1,-9.123%
9,O=C(CS(=O)(=O)Cc1cccc(Br)c1)Nc1cn[nH]c1,6.351%
10,CCN1CCc2c(sc3c2C(=O)NC(/C=C\c2ccccc2)N3)C1 (configuration not stated),141.7%
11,O=C(NCc1ccccc1)N1C[C@H]2C[C@H](C(=O)N3CCCC3)[C@@H](C1)O2,8.283%
12,Cc1noc(C)c1S(=O)(=O)NCC(C)(O)c1ccc2c(c1)OCO2 (configuration not stated),22.76%
13,Cc1ccc(-n2ccnc2)c(C(=O)NCCCN(C)C)c1,-3.641%
14,Cc1nc2c(c(C)c1CC(=O)Nc1ccc(Cl)cc1)c(=O)[nH]n2C,-4.982%
15,COCCOCC(=O)Nc1ccc(C)cc1Br,93.08%
16,Cc1nc(N2CCCC(C)C2)nc2cc(S(C)(=O)=O)ccc12 (configuration not stated),-6.696%
17,COc1ccc2c(C)c(C(=O)NC3CCN(S(C)(=O)=O)CC3)oc2c1,1.038%
18,Cc1ccccc1C(C)(C)CNC(=O)CN(C)c1cnccn1,6.052%
19,COCCC(=O)N1CCC2(COCc3cnc(-c4cccnc4)nc32)C1 (configuration not stated),82.83%
20,CNC(=O)COc1cccc(CNC(=O)c2c(C)noc2C)c1,3.18%
21,Cc1nn(C)c(Cl)c1C1CCCN1Cc1nnc(C2CC2)n1C (configuration not stated),-12.44%
22,COc1cc(N2CC[C@H]3O[C@@H](C(=O)NC4CCCC4)CC[C@H]32)ncn1.O=C(O)C(F)(F)F,90.73%
23,CC1CN(c2ccc(CNC(=O)c3ccn(C)c(=O)c3)cn2)CCO1 (configuration not stated),-2.154%
24,O=C(O)C(F)(F)F.O=C(O)C(F)(F)F.O=C1CC[C@]2(CC[C@@H](NC3CCOC3)CC2)N1Cc1ccncc1 (some centres not stated),-47.26%

row,SMILES,Percent Effect
1,CC(C)c1nc(C2CCCN2CC(=O)Nc2ccc(Cl)cn2)no1 (configuration not stated),-4.076%
2,Cc1cc(C)n(CC2CCCCN2C(=O)c2ccc3c(c2)OCO3)n1 (configuration not stated),-4.429%
3,COCCN(C)C[C@@H]1CN(C(=O)c2c(C)cccc2OC)C[C@@H]1CO,2.605%
4,CC(=O)c1cc(C(=O)NC2(c3ccccc3)CCC2)n(C)c1,-2.692%
5,O=C(Nc1ccccc1)N1C[C@@H]2OCCN(C(=O)c3ccco3)[C@@H]2C1,7.532%
6,CC(C)[C@@H]1CN(c2ncc(F)cn2)C[C@H]1NS(=O)(=O)N(C)C,83.11%
7,O=C(O)c1cc(N2C[C@H](NC(=O)C3CCOCC3)[C@@H](C3CC3)C2)ccn1,-7.348%
8,COC(=O)c1cc(NC2CCN(CC(F)(F)F)C2=O)ccc1C (configuration not stated),1.107%
9,Cc1noc(C)c1CC(=O)NCC(C)N1CCOCC1 (configuration not stated),8.973%
10,CSc1ccccc1CC1CCCS(=O)(=O)C1 (configuration not stated),-14.28%
11,N#Cc1c(N2CCCN(C3CCOCC3)CC2)nc2ccccn12,-1.844%
12,CN(Cc1ccccc1)C1(C(=O)NC(CO)CO)Cc2ccccc2C1,2.959%
13,O=C1NC2(CCN(C(=O)c3ccc(Cl)cn3)CC2)CC1c1ccccc1 (configuration not stated),-25.51%
14,c1nc2n(n1)CC(NCc1csc(-c3ccsc3)n1)CC2 (configuration not stated),-11.03%
15,CCCc1cc(C(=O)NC2CCCCNC2=O)[nH]n1 (configuration not stated),-7.069%
16,Cc1nc2c(c(N3CCCOCC3)n1)CCN(c1nccs1)CC2,108.7%
17,COCCN1CCCC(O)(CN2CCN(c3cc(C)ccn3)CC2)C1=O (configuration not stated),-13.95%
18,Cc1nn(-c2ccccn2)c(C)c1[C@@H]1C=C[C@@H](NC(=O)CCC(=O)O)C1,-2.847%
19,CN(C)c1ncc(I)c(C2CCCN2C)n1.Cl (configuration not stated),88.04%
20,COCC1c2c(cnn2C)CCN1Cc1ccc(F)cc1.O=C(O)C(F)(F)F.O=C(O)C(F)(F)F (configuration not stated),5.645%
21,COc1ccc(-c2nc(CCNc3nnc(C)c(C)c3C#N)co2)cc1,14.52%
22,CS(=O)(=O)NCC1CCCN(C(=O)c2ccc3c(c2)CCC3)C1 (configuration not stated),-4.65%
23,CN(CC1CCCO1)c1nc(-c2cccnc2)nc2c1CCNCC2 (configuration not stated),-5.842%
24,CCc1nc(C)c(C(=O)NCCNc2cnccn2)s1,1.537%

row,SMILES,Percent Effect
1,O=S(=O)(Cc1ccccc1)NCC1CCCN(Cc2cccs2)C1 (configuration not stated),-20.75%
2,COC(=O)C1CN(CC(=O)Nc2ccccc2Cl)c2ccccc21 (configuration not stated),8.149%
3,c1cc(-c2nnc(C3(c4ccc5c(c4)OCO5)CCOCC3)o2)ccn1,-12.56%
4,COc1nn(C)cc1C(=O)N1CCC(c2nnc(C3CC3)o2)CC1,8.567%
5,CCC(CO)N(Cc1cccnc1)Cc1ccc(-c2ccn[nH]2)s1 (configuration not stated),4.35%
6,CC(C)[C@@H]1CN(S(=O)(=O)Cc2ccccc2)C[C@H]1C(=O)O,3.081%
7,Cc1noc(-c2cnc(NC(C)C)nc2-c2ccco2)c1C,118.1%
8,CS(=O)(=O)CCCNC1(c2cccc(Cl)c2)CCCC1,-3.433%
9,Cc1nnc(SCC(=O)N2CCC3(CC2)c2ccccc2CC3O)o1 (configuration not stated),-11.87%
10,COc1cccc(OCCNS(=O)(=O)Cc2ccccc2)c1,102.8%
11,Cc1cc(C(=O)N2CCCC(n3cccn3)C2)c(C)n1C1CC1 (configuration not stated),121.6%
12,O=C(c1coc2ccccc12)N1CCCC1,2.375%
13,COCC1CN(Cc2c(C)noc2C)Cc2cn(C)nc21 (configuration not stated),8.994%
14,c1cnc(N2CCN(Cn3nccc3-c3cccnc3)CC2)nc1,3.122%
15,COC(=O)CN(Cc1ccccc1C)C(=O)COCC1CC1,5.451%
16,Cc1nc(C)c(C(=O)N2CCc3c(C)cccc32)o1,-0.835%
17,O=c1c2ccc(Cl)cc2ncn1CCCN1CCCCC1CO (configuration not stated),62.54%
18,CCc1nsc(N2CCCN(C(=O)c3ccc(CC)o3)CC2)n1,0.3515%
19,COC(=O)CNCC1(O)CCCN(Cc2cccc(F)c2F)C1=O (configuration not stated),2.816%
20,CC(C)Cn1cc(NC(=O)NC(C)(C)c2nccs2)cn1,-7.007%
21,CC1CN(C)c2ccccc2CN1C(=O)CSc1ccncc1 (configuration not stated),-15.08%
22,CCc1c(C)nc2cc(C3CCN(Cc4cccnc4)C3)nn2c1O (configuration not stated),85.92%
23,c1ccc(N2CCc3ncnc(C4CC4)c3CC2)nc1,-3.177%
24,CN(Cc1ccco1)Cc1cncc2c1CCN(Cc1ccoc1)C2.Cl.Cl.Cl,96.91%
